Experimental findings from the supplement of paper PMC6992640 are described below.

Molecules are shown by their SMILES.

The assay has as its system HCI01 (cells of a triple-negative basal-like breast cancer xenograft). The assay can be described thus: cell viability of combination (% of vehicle); higher = less cytotoxic. Conditions: 1 µM; 72 h; partner dose: 10 nM. The method, then:
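PDX cells were treated for 72 h with each drug at 1 µM plus afatinib (10 nM; 1 µM for WHIM30). Luciferase viability is expressed as percent of vehicle.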
Consider `CCCCCCCCCCCCCCCC[n+]1ccccc1.[Cl-]` [Cetylpyridinium Chloride] + CN(C)C/C=C/C(=O)Nc1cc2c(Nc3ccc(F)c(Cl)c3)ncnc2cc1O[C@H]1CCOC1 [Afatinib], for which the “cell viability of combination” value turned out to be 52.

In the case of `Cc1cc(C(C#N)c2ccc(Cl)cc2)c(Cl)cc1NC(=O)c1cc(I)cc(I)c1[O-].[Na+]` (stereo not given) [Closantel Sodium] + CN(C)C/C=C/C(=O)Nc1cc2c(Nc3ccc(F)c(Cl)c3)ncnc2cc1O[C@H]1CCOC1 [Afatinib], the “cell viability of combination” value amounted to 53.2. Next, `Cc1cc(C(C#N)c2ccc(Cl)cc2)c(Cl)cc1NC(=O)c1cc(I)cc(I)c1O` (stereo not given) [Closantel] + CN(C)C/C=C/C(=O)Nc1cc2c(Nc3ccc(F)c(Cl)c3)ncnc2cc1O[C@H]1CCOC1 [Afatinib]: 50.6; `CCCCCCCCCCCCCCCC[N+](C)(C)C.[Br-]` [Cetrimonium Bromide (CTAB)] + CN(C)C/C=C/C(=O)Nc1cc2c(Nc3ccc(F)c(Cl)c3)ncnc2cc1O[C@H]1CCOC1 [Afatinib]: 50.1; `CCCCCCCCCCCC[N+](C)(C)CCOc1ccccc1.[Br-]` [Domiphen Bromide] + CN(C)C/C=C/C(=O)Nc1cc2c(Nc3ccc(F)c(Cl)c3)ncnc2cc1O[C@H]1CCOC1 [Afatinib]: 51.
